{"source": "paper PMC7862700", "about": "“An all-to-all approach to the identification of sequence-specific readers for epigenetic DNA modifications on cytosine”", "experiment_in_all_cases": "DAPPL (digital affinity profiling via proximity ligation, sequencing); 10 mM Tris-HCl pH 7.5, 50 mM NaCl, 1 mM DTT, 4% glycerol, room temperature, 30 min; GST-TFs on glutathione beads, 16-mer random dsDNA library, 0.1% formaldehyde crosslink after washing; high values mean tight binding", "settings_in_all_cases": "protein: recombinant; tags: N-terminal GST; dsDNA, one strand shown", "key": {"FLI1": {"target": "T1, FLI1 (Homo sapiens, UniProt Q01543 1-452)", "T1 sequence": "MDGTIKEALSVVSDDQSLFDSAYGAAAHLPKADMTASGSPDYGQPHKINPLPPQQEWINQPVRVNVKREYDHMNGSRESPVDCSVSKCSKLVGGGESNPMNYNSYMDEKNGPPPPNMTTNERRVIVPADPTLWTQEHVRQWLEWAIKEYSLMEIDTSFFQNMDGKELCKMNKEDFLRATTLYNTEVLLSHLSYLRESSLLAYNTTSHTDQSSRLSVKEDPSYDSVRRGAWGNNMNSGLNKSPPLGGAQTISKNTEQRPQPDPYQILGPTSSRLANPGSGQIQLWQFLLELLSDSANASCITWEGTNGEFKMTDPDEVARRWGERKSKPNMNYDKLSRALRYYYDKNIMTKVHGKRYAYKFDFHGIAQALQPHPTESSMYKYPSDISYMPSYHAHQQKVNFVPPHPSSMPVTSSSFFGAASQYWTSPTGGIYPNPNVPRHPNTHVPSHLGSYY", "how_it_was_run": "(§1)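 Pools of DNA-barcoded human transcription factors, expressed in yeast as GST fusions on glutathione beads and combined with a tag-only sample, were incubated with 200 nmole of a 16-mer random double-stranded DNA library. Incubation took 30 min at room temperature in Tris/NaCl/DTT/glycerol buffer and was followed by washing, 0.1% formaldehyde crosslinking, proximity ligation (BsaI/T4 ligase, 1 h, 37 °C), PCR amplification and sequencing on an Illumina NextSeq500. Binding signal is the ratio of a hexamer's read frequency for a factor to its frequency for the tag-only sample.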"}, "ELK1": {"target": "T2, ELK1 (Homo sapiens, UniProt P19419 1-428)", "T2 sequence": "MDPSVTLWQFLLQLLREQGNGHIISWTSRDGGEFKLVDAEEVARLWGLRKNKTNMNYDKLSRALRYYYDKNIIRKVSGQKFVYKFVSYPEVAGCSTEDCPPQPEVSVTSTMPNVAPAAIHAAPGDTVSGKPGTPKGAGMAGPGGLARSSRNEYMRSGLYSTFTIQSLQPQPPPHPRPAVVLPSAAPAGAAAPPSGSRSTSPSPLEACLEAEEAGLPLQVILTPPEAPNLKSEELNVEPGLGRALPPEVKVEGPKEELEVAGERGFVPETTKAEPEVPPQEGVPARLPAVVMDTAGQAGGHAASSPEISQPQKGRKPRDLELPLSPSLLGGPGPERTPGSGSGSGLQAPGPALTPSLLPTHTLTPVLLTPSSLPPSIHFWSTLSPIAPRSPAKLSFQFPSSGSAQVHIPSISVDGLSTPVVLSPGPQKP", "how_it_was_run": "as §1"}, "GABPA": {"target": "T3, GABPA (Homo sapiens, UniProt Q06546 1-454)", "T3 sequence": "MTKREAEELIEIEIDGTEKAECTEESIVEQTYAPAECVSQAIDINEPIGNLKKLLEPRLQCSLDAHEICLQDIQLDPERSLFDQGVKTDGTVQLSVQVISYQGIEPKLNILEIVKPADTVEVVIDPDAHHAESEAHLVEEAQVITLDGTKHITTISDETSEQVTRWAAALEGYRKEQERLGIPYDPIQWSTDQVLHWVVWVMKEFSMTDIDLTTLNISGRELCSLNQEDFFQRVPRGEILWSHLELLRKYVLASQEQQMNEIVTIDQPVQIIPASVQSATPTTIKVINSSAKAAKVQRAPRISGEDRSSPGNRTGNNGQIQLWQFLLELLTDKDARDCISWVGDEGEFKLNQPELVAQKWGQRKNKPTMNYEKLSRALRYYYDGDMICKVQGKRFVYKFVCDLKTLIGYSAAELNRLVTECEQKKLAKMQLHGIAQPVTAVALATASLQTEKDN", "how_it_was_run": "as §1"}, "ERG": {"target": "T4, ERG (Homo sapiens, UniProt P11308 1-479)", "T4 sequence": "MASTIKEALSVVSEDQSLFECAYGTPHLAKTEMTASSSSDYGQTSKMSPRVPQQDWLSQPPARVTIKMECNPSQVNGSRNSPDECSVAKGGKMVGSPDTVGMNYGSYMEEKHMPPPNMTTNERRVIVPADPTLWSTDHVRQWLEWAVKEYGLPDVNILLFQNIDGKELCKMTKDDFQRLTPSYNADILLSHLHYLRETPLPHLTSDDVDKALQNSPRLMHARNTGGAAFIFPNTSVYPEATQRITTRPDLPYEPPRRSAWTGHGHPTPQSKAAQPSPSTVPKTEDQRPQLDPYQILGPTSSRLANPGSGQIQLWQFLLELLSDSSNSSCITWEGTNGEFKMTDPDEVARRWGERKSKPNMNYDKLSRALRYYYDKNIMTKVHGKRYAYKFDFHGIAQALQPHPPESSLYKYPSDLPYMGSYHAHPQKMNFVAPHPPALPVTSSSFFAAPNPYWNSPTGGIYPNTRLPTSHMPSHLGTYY", "how_it_was_run": "as §1"}, "ELF1": {"target": "ELF1 (Homo sapiens, UniProt P32519 1-619)", "sequence (P32519 whole entry)": "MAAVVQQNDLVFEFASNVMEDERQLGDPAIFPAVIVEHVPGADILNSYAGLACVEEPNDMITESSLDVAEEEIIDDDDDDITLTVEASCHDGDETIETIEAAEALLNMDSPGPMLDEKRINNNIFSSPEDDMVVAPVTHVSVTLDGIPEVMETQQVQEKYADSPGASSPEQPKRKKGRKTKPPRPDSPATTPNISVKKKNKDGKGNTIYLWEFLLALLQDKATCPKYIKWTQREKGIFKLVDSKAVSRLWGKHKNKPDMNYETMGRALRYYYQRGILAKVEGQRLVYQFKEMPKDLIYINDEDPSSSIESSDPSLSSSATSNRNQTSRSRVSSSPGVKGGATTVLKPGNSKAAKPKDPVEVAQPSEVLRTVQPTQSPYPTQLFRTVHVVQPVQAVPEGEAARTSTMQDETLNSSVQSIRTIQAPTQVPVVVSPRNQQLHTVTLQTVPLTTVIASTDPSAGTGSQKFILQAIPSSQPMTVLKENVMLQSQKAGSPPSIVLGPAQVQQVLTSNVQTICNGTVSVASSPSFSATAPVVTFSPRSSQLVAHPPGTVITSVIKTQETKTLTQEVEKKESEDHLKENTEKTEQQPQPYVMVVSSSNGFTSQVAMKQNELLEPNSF", "how_it_was_run": "as §1"}, "EHF": {"target": "T5, EHF (Homo sapiens, UniProt Q9NZC4 1-300)", "T5 sequence": "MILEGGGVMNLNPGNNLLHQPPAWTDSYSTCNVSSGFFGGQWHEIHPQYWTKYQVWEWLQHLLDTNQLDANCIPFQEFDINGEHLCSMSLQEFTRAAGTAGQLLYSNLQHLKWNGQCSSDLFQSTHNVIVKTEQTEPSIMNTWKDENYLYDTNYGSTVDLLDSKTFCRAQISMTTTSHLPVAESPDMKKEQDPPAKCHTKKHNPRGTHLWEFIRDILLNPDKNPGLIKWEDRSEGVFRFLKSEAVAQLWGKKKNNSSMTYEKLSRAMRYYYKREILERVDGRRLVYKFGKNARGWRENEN", "how_it_was_run": "as §1"}, "SPI1": {"target": "SPI1 (Homo sapiens, UniProt P17947 1-270)", "how_it_was_run": "as §1"}, "SPIB": {"target": "SPIB (Homo sapiens, UniProt Q01892 1-262)", "sequence (Q01892 whole entry)": "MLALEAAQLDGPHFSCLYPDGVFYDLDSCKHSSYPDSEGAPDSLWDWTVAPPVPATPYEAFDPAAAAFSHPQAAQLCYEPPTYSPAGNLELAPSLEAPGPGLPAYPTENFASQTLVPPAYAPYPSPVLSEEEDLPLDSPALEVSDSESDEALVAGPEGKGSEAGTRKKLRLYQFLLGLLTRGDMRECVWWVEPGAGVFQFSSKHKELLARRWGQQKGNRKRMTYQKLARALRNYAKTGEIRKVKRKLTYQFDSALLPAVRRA", "how_it_was_run": "as §1"}, "ELK3": {"target": "T6, ELK3 (Homo sapiens, UniProt P41970 1-407)", "T6 sequence": "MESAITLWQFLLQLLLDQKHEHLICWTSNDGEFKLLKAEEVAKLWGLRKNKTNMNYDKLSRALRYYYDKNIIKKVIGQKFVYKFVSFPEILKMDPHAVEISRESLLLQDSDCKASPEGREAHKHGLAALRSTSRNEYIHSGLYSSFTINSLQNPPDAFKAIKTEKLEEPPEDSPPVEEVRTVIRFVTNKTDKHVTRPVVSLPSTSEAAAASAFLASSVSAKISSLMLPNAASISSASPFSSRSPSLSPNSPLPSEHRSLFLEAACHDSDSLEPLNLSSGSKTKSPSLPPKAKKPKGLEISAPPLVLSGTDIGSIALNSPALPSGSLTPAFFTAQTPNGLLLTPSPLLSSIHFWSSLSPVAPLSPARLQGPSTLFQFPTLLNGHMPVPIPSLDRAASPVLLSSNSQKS", "how_it_was_run": "as §1"}}, "data": [{"sequence": "TTGTAG", "values": [{"measurement": "binding signal", "setting": "FLI1", "result": "1.13 fold enrichment (6-mer frequency, TF over GST control)"}, {"measurement": "binding signal", "setting": "ELK1", "result": "1.19 fold enrichment (6-mer frequency, TF over GST control)"}, {"measurement": "binding signal", "setting": "GABPA", "result": "1.12 fold enrichment (6-mer frequency, TF over GST control)"}, {"measurement": "binding signal", "setting": "ERG", "result": "1.12 fold enrichment (6-mer frequency, TF over GST control)"}, {"measurement": "binding signal", "setting": "ELF1", "result": "1.14 fold enrichment (6-mer frequency, TF over GST control)"}, {"measurement": "binding signal", "setting": "EHF", "result": "1.11 fold enrichment (6-mer frequency, TF over GST control)"}, {"measurement": "binding signal", "setting": "SPI1", "result": "1.07 fold enrichment (6-mer frequency, TF over GST control)"}, {"measurement": "binding signal", "setting": "SPIB", "result": "1.23 fold enrichment (6-mer frequency, TF over GST control)"}, {"measurement": "binding signal", "setting": "ELK3", "result": "1.2 fold enrichment (6-mer frequency, TF over GST control)"}]}]}
